# Cycloheximide cs = affects cycloheximide protein synthesis inhibition readout, counter-screen | cell reporter, cycloheximide protein synthesis inhibition counterscreen | max response, % | 12% of 300,000 active | AID 2314; in the data active = max response mostly above about 13%, no sharp cut-off; inactive = mostly below about 14%; note: read at 38.3 µM for the half of the compounds with a filed dose
# HCV inh = HCV inhibition. Huh7.5.1 HCVcc-Cre infection, luciferase reporter, 44 h. Potency, µM (titrated, usually from 41.8 µM), hits mostly inhibitors. 3.4% of 340,000 active. AID 651820
#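 Reporter virus HCVcc-Cre (~0.5 moi) infects cells exposed to compound; seeding density 1,000 cells/well with 4 h settling beforehand. Luminescence, 15 sec read, taken 44 h post-infection following a 15 min RT substrate incubation.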
# HCMV inh = human cytomegalovirus inhibition. HFF cells, HCMV-luciferase reporter, 72 h; active compounds read low. activity change, negative = inhibition, % at 57.5 µM. 4.5% of 410,000 active. AID 1259415; in the data active = activity change below about -60%; inconclusive = no clear call, values can overlap the other calls; inactive = above about -39%
#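 Human foreskin fibroblasts infected with luciferase-reporter HCMV at MOI 1 PFU/cell, compounds at two doses. Luciferase measured 72 h post infection; normalized to buffer-only basal and Salinomycin (10uM) controls.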
# Pf growth 96h = inhibits malaria parasite growth, 96 h | AID 504834 | 6.9% of 320,000 active | P. falciparum luciferase reporter growth, 96 h | Potency, µM (top dose mostly 28.7 µM), most hits filed as inhibitors
#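 Cell-based qHTS: luciferase-tagged P. falciparum in erythrocytes (2% hematocrit, 0.05% parasitemia final) incubated with compounds for 96 hours, 37 C, 5% CO2; luciferase detection reagent then added and luminescence measured.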
# Shiga toxin inh = Shiga toxin inhibition; 9.2% of 290,000 active; Vero cells, Shiga toxin protein synthesis inhibition reporter; inhibition, % at 38.7 µM; AID 2315; in the data active = inhibition mostly above about 28%, no sharp cut-off; inactive = mostly below about 43%
# Pf growth 48h = inhibits P. falciparum growth in the first generation, 48 h | AID 504832 | 5.9% of 310,000 active | Potency, µM (titrated, usually from 28.7 µM), actives largely listed as inhibitors | P. falciparum luciferase growth in erythrocytes, 48 h
#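 In quantitative HTS format, infected erythrocytes bearing luciferase-reporter parasites were treated for a single generation at 37 C. Luminescence after adding detection reagent served as the growth measure.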
# A number is an active result; – = inactive; ? = inconclusive; · = no result given; [ ] = dose if it differs, or a comment. Rows were chosen to be rich in hits. Some 21% of all compounds tested hit in one or more screens of this group. Unless noted, calls come from the whole dose curve; as a rule, active = well fitted inhibition curve with a large enough effect; inconclusive = small, poorly fitted or top-dose-only effect, or another doubt; inactive = no such curve, though single readings can be large or run the other way.
SMILES,Cycloheximide cs,HCV inh,HCMV inh,Pf growth 96h,Shiga toxin inh,Pf growth 48h
Nc1nnc(SCC(=O)NNC(=O)c2ccc(F)cc2)s1,·,–,–,–,·,–
COc1ccccc1C(=O)Nc1ccc(C(=O)O)cc1,–,–,–,·,–,–
COc1ccc2c(c1)CC(C(=O)NCCCN1CCN(c3ccc(F)cc3)CC1)CO2 (stereo not drawn),·,·,–,·,·,·
COc1cccc(/C=C2\SC(=O)N(CCC(=O)N3CCCCC3CCO)C2=O)c1 (stereo not drawn),–,?,–,10µM,–,?
O=C(C1CCN(S(=O)(=O)c2ccccc2F)CC1)N1CCc2ccccc21,·,–,-68,?,·,–
CCN1/C(=C(\O)c2ccccc2)C(=O)c2ccccc2S1(=O)=O,–,–,-88,–,–,?
COc1ccc(-n2nc(C)c3c(=O)c4c([nH]c32)CCCC4)cc1,–,–,–,?,–,–
CC(=O)c1c(O)cc(C)n(Nc2nc(C)cc(C)n2)c1=O,–,–,–,?,–,11.7µM
COc1cccc(N2CCN(C(=O)CCc3nnc4ccc(N5CCCC5)nn34)CC2)c1,–,–,–,?,–,?
CCn1c(=S)sc2c(=O)n(-c3ccccc3)c(SCC(=O)NCc3ccco3)nc21,–,–,–,–,–,?
CC(=O)c1ccccc1NC(=O)COC(=O)/C(=C/c1ccccc1)n1nnnc1C,–,–,–,2.08µM,–,5.86µM
Cn1c(CNC(=O)c2ccc(Cl)cc2)nnc1SCC(=O)NC1=NCCS1,–,–,–,–,–,–
COc1cccc(-c2nn(C)c3sc(C(=O)NCc4ccc(C)cc4)cc23)c1,–,?,–,?,–,·
Cc1ccc(NC(=O)CSc2nccn2C)cc1F,–,–,–,?,–,–
CCCc1cc(C(N)=O)c(NC(=O)c2cc(C)on2)s1,–,?,–,·,–,–
COc1ccc2oc(=O)c(C(=O)Nc3ccc(C(=O)O)cc3)cc2c1,·,·,–,·,·,·
COc1cccc(CNC(=O)c2nn(-c3ccccc3Cl)nc2CO)c1,·,·,–,·,·,·
C[n+]1cccc2cccc([O-])c21,–,–,–,?,–,3.3µM
O=C1NC(=Nc2ccccc2)SC1Cc1ccccc1 (stereo not drawn),–,?,?,–,–,–
CC(=O)Nc1ccc(NC(=O)CCNS(=O)(=O)c2cccc3nsnc23)cc1,–,–,–,–,–,–
Cc1ccc(C2/C(=C(\O)c3cnn(-c4ccccc4)c3C)C(=O)C(=O)N2CCN(C)C)o1 (stereo not drawn),–,–,–,–,–,?
Cc1occc1-c1nnc(SCC(=O)Nc2ccccc2)n1CCc1ccccc1,–,–,–,–,–,?
CN(C(=O)c1ccncc1)C1CCCN(Cc2ccccc2F)C1 (stereo not drawn),–,–,–,?,–,–
Cc1ccc(-c2nc(N)sc2-c2ccc(C)cc2)cc1,–,–,–,–,–,–
CCOc1ccc(C(=O)Nc2ccc3c(c2)OCO3)cc1OCC,–,5.62µM,–,·,–,–
SMILES,Cycloheximide cs,HCV inh,HCMV inh,Pf growth 96h,Shiga toxin inh,Pf growth 48h
COc1cc(C(=O)O/N=C(\N)c2cccc([N+](=O)[O-])c2)cc(OC)c1OC,–,?,–,–,–,–
CCOc1ccc(S(=O)(=O)n2cnc(C)c2)cc1,–,–,–,–,–,?
c1ccc(CN2CCCC3CC2c2ccccc23)cc1 (stereo not drawn),·,·,–,·,·,·
Cc1ccc(-c2csc3ncnc(SCC(N)=O)c23)cc1,–,?,–,–,–,–
COc1ccc(Nc2cc(C)c3cc(NC(=O)Cc4ccc(Cl)cc4)ccc3n2)cc1,·,·,–,·,·,·
Cc1cccc(C)c1OCC(=O)Nc1ccccc1C(F)(F)F,–,–,–,–[1.15 µM],–,–[1.15 µM]
O[C@@H]1COC(Nc2ccc(N=Nc3ccccc3)cc2)C[C@@H]1O (stereo partly drawn),62,–,–,–,95,–
COc1cc(CN=C(C)c2c(O)n(C3CCCCC3)c(=O)[nH]c2=O)cc(OC)c1,–,10µM,–,–,–,?
O=C(Nc1ccc(C(=O)N2CCCCC2)cc1)Nc1cccc(Cl)c1,33,–,–,–,72,?
CCn1ccnc1CNC(=O)c1ccc2oc(CCCc3ccccc3)nc2c1,18.9,?,?,–,32.3,?
COc1ccc(Nc2nccc3c2cc(-c2ccccc2OC)n3C)cc1OC,·,·,-90.3,·,·,·
O=C(Nc1nnc(-c2ccc(Cl)cc2)o1)Nc1ccccc1F,–,–,–,–,34.2,–
O=C(C1CC1)N1CCN(c2ccc(O)cc2)CC1,–,–,–,?,–,?
CCCOc1cc(CN2CCCCC2)cc(C(C)=O)c1,–,–,–,9.3µM,–,–
C[C@H](CO)N1C[C@H](C)[C@@H](CN(C)S(=O)(=O)c2ccc(F)cc2)Oc2c(NC(=O)c3ccncc3)cccc2C1=O,·,–[8.37 µM],–,·,·,·
Cc1ccc(S(=O)(=O)Cc2ccc(C(=O)N3CCCCCC3)o2)cc1,–,–,-62.9,–,–,·
CC(C)(C)OC(=O)N1CCCC(C(=O)Nc2cccc(C(=O)NC3CC3)c2)C1 (stereo not drawn),·,–,–,·,·,·
CCOC(=O)N1CCN(C(=O)CSc2ccc3nnc(-c4cccnc4)n3n2)CC1,–,–,–,–,–,–
Cc1ccc(CNC(=O)CSc2nc3ccsc3c(=O)n2-c2ccc(Br)cc2)cc1,·,·,–,·,·,·
COc1cc(NC(=S)NCc2cccnc2)c(OC)cc1Cl,–,–,?,12µM,–,–
CC(C)c1nc2scc(-c3ccc(Cl)cc3)c2c(=O)n1N,38,?,–,–,73,–
CCOc1ccccc1NC(=O)CNC(=O)c1nn(-c2ccc(OC)c(OC)c2)c(=O)c2ccccc12,–,?,–,?,–,13.1µM
CCCC(=O)Nc1ccccc1Sc1ncnc2scc(-c3ccccc3)c12,–,–,–,–,–,4.7µM
COc1ccccc1N1CCN(C(=O)CCc2nnc3ccc(N4CCC(C)CC4)nn23)CC1,–,–,?,–,–,10µM
CCN(CC)S(=O)(=O)c1cccc(C(=O)N/N=C/c2c(C)nn(-c3ccccc3)c2Cl)c1,–,–,–,–,–,?
SMILES,Cycloheximide cs,HCV inh,HCMV inh,Pf growth 96h,Shiga toxin inh,Pf growth 48h
CCCCCNC(=O)C1CCC(Cn2c(=O)c3sccc3n(CC)c2=O)CC1 (stereo not drawn),·,·,–,·,·,·
COCCNC(=O)Cn1c(=O)n(-c2ccc(C)c(C)c2)c(=O)c2c3c(sc21)CCCCC3,·,·,–,·,·,·
Cc1ccc(NC(=O)Nc2nnc(CSCCOc3ccc(Cl)cc3)s2)cc1,–,–,–,?,–,–
Cc1cc(C)c2nc(N3CCC(C(=O)NCc4ccccn4)CC3)sc2c1,47,–,–,–,–,–
Cc1ccc(NC(=O)c2ccc(NCCCN3CCC(C)CC3)c([N+](=O)[O-])c2)c(C)c1,–,11µM,?,?,–,3.3µM
Cc1cccc(-c2cccc(NC(=O)C3CCCN(C(=O)c4ocnc4C)C3)c2)c1 (stereo not drawn),29.0,?,–,?,40.0,–
COc1cccc(N(C(=O)c2ccco2)c2nc(-c3sc(NC(=O)c4ccco4)nc3C)cs2)c1,–,4µM,?,?,–,?

# Screens from PubChem.
